# Compound activity (PubChem)
# A selection: hits, their analogues and other compounds. The true share with any hit is near 1.5%.
# CD11b adhes enh: CD11b/CD18-fibrinogen binding enhancement | AID 1499 | activation, % at 10 µM | K562 CD11b/CD18 adhesion to fibrinogen, ATPlite luminescence | actives 0.07% (n = 93,000);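 active means 10 µM primary screen giving 50% or more activity, confirmed by 40% or more on retest at that dose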
# S1P2 agonist: S1P2 (human) receptor agonism. O95136. S1P2-expressing cell line, agonist reporter read-out. activation, % at 4.5 µM. actives 0.46% (n = 97,000). AID 729; in the data active means activation above about 16%;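 further: 0% = vehicle low control and 100% = maximal reference agonist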
# S1P2 antag: S1P2 (human) receptor antagonism | cell-based S1P2 antagonist assay, inhibition at 5 uM | inhibition, % at 5 µM | actives 0.21% (n = 97,000) | AID 736; in the data active means inhibition above about 45%;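 further: CRE beta-lactamase reporter cells expressing human S1P2 stimulated with S1P; 0% = agonist at EC80 alone and 100% = agonist plus reference antagonist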
# Mac1 fbg inh: inhibitors of human CD11b/CD18 binding to fibrinogen | K562 CD11b/CD18 adhesion to fibrinogen, ATPlite luminescence; Mn2+ added to activate the integrin | inhibition, % at 10 µM | actives 0.54% (n = 93,000) | AID 1497;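 active means primary inhibition of 50% or more at 10 µM, then 40% or more on retest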
# GALR2 blocker: GALR2 (human) receptor antagonism; O43603; GALR2-expressing cells, antagonist mode; inhibition, % at 4 µM; actives 0.39% (n = 140,000); AID 828;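 further: cells stimulated with galanin 1-16 at roughly its EC80; 0% = agonist challenge control and 100% = basal control without agonist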
# Target sequence (O43603 whole entry, looked up): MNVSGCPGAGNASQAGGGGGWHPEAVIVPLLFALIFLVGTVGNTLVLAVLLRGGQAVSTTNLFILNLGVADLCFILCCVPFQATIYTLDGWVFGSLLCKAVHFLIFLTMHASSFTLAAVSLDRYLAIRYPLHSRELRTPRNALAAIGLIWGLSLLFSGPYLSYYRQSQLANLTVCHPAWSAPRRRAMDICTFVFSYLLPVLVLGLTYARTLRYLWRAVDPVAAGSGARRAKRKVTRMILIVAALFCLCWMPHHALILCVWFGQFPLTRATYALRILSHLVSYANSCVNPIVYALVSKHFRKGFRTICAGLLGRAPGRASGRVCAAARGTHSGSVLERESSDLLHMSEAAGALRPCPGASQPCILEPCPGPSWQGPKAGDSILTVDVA
# GALR2 agonist: agonists of human galanin receptor 2 (GALR2) | O43603 | GALR2-expressing cells, agonist activation read-out | activation, % (concentration not given with the values) | actives 0.48% (n = 140,000); in the data active means activation above about 5%, passing the limit was not always enough;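 further: 0% = vehicle buffer wells and 100% = reference agonist at full effect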
# GALR2 ag confirm: confirmation of human galanin receptor 2 (GALR2) agonists; activation, % at 5.6 µM; actives 10% (n = 460); GALR2-expressing cells, agonist activation; shares compounds with GALR2 agonist; in the data active means activation above about 8.4%;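 further: 0% = buffer-only vehicle wells and 100% = full reference agonist response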
# BLA act counter: counter-screen for GALR2 agonists: beta-lactamase reporter activators | shares compounds with GALR2 agonist | CHO NFAT-bla reporter, beta-lactamase FRET activation | activation, % at 5.6 µM | actives 10% (n = 460) | AID 865;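 active means activation above the screen-wide mean activation plus 3 SD, cut at about 8% in these data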;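 further: 0% = DMSO with PBS wells and 100% = thapsigargin positive control wells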
# GALR2 blk conf: confirmation of human galanin receptor 2 (GALR2) antagonists; shares compounds with GALR2 blocker; GALR2-expressing cells, antagonist mode, inhibition; inhibition, % at 4 µM; actives 60% (n = 480);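 further: cells stimulated with galanin at about its EC80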
# BLA inhib ctr: beta-lactamase inhibition, GALR2 counterscreen | actives 36% (n = 480) | shares compounds with GALR2 blocker | CHO NFAT-BLA reporter, beta-lactamase FRET, thapsigargin-stimulated | inhibition, % at 4.2 µM;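 active means inhibition above the mean inhibition across tested compounds plus 3 SD, cut at about 27% in these data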;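 further: 0% = 500 nM thapsigargin stimulated wells and 100% = unstimulated BSA only wells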
# Starred values were filed as active, the others as inactive; x = no result shown. Unless noted, no stated cut-off is given here; in the data, active means inhibition above about 27%; inactive means the rest.
SMILES,CD11b adhes enh,S1P2 agonist,S1P2 antag,Mac1 fbg inh,GALR2 blocker,GALR2 agonist,GALR2 blk conf,BLA inhib ctr,others
C=CCn1c(COc2ccccc2)nnc1SC(C)C(=O)N/N=C/c1cc(Cl)ccc1O (stereo unspecified),1,-1,-7,4,-18,1,x,x,
CCN1/C(=C/c2ccc3cc(C)ccc3[n+]2CC)Sc2ccccc21,x,x,x,x,46*,0,48*,49*,
COc1ccc(-c2noc(CCC(=O)NC3CCCCC3)n2)cc1OC,2,2,-2,-10,4,-3,x,x,
CCOC(=O)/C(=C\Nc1ccccc1C(F)(F)F)Sc1ncc(C(F)(F)F)cc1Cl,0,-3,-11,6,-8,10,x,x,GALR2 ag confirm=-1;BLA act counter=-3
Cc1cc(C=O)c(C)n1-c1ccc(N2CCCC2)c([N+](=O)[O-])c1,-2,-6,-6,6,0,-2,x,x,
Cc1sc2ncnc(NCC3COc4ccccc4O3)c2c1C (stereo unspecified),-9,x,x,100*,39*,0,46*,11,
O=C(NN=C1CCCCCCCCCCC1)c1cccc(S(=O)(=O)N2CCOCC2)c1,x,x,x,x,9,-1,x,x,
CCN(CC)c1ccc2c(Cl)cc(=O)oc2c1,x,9,47*,x,22,9,x,x,GALR2 ag confirm=2;BLA act counter=7
C=CCNC(=O)Nc1ccc2oc(C)nc2c1,3,-6,22,8,-5,-3,x,x,
CCN(CC)S(=O)(=O)c1ccc2[nH]c(=O)cc(C(=O)Nc3ccc(C)c(S(=O)(=O)N(CC)CC)c3)c2c1,x,x,x,x,-8,0,x,x,
CC(C)C1N=C2c3ccccc3N=C(SCc3cc(=O)n4ccccc4n3)N2C1=O (stereo unspecified),x,-3,-4,x,-2,2,x,x,
N#CC(C#N)=C1C=CC=CN1/C(=C\c1ccco1)C(=O)c1ccc(Br)cc1,-2,x,x,23,65*,0,68*,68*,
COc1ccc(-c2nc3ccccc3[nH]2)cc1,-4,-4,10,27,-3,-4,x,x,
CCC1=Nc2cc(C(=O)NCc3ccco3)ccc2Sc2ccc(C)cc21,x,x,x,x,31*,1,11,18,
COc1ccc2o/c(=N/NC(=S)Nc3ccccc3)c(C(N)=O)cc2c1,118,x,x,-2,4,-2,x,x,
Cc1cccc(NC(=S)NCc2ccco2)c1C,x,x,x,x,-2,-2,x,x,
COCCn1c(N)c(C(=O)NCc2cccs2)c2nc3ccccc3nc21,-2,14,-33,-7,-3,11*,x,x,GALR2 ag confirm=5;BLA act counter=10*
O=C(CSc1nncs1)N1c2ccccc2Sc2ccccc21,-3,x,x,1,29*,-1,20,2,
CC(=O)Nc1ccc(Nc2ncnc3c2cnn3-c2cccc(C)c2)cc1,-1,-7,-7,-2,3,-1,x,x,
Cc1ccc(C(=O)CSc2nc3cccnc3n2C)cc1,2,-3,8,-30,-8,-2,x,x,
CN(C)CCCNS(=O)(=O)c1cc(Cl)ccc1Cl,-2,-4,12,-31,-5,-2,x,x,
COC(=O)C/C(C)=N/Nc1ccc(S(=O)(=O)N2CCCC2)cc1[N+](=O)[O-],4,x,x,14,-2,-1,x,x,
CC(NC(=O)Nc1ccc(Cl)c(Cl)c1)C(c1ccccc1)N1CCOCC1 (stereo unspecified),x,x,x,x,-18,8.7*,x,x,GALR2 ag confirm=6;BLA act counter=25*
CC1CCCCC1NC(=O)COC(=O)c1c2c(nc3ccccc13)/C(=C/c1ccco1)CC2 (stereo unspecified),x,x,x,x,60*,5,37*,48*,
O=c1c(O)c(-c2cccs2)oc2ccccc12,3,-6,15,-54,29*,-2,31*,37*,
SMILES,CD11b adhes enh,S1P2 agonist,S1P2 antag,Mac1 fbg inh,GALR2 blocker,GALR2 agonist,GALR2 blk conf,BLA inhib ctr,others
Cc1nn(C)c(C)c1CN(C)S(=O)(=O)c1ccc(F)cc1,x,-6,7,x,3,-1,x,x,
COc1ccc(COc2ccsc2C(=O)Nc2ccc(Cl)cc2)cc1,-1,0,-7,1,52*,-1,15,21,
CCCCOCCCNC(=O)c1ccc([N+](=O)[O-])c(C)c1,x,x,x,x,6,-1,x,x,
O=C1NC(c2ccco2)Nc2sc3c(c21)CCN(Cc1ccccc1)C3 (stereo unspecified),-2,9,-10,6,-8,16*,x,x,GALR2 ag confirm=0;BLA act counter=1
COc1cc2nc(/C=C/c3ccc(N(C)C)cc3)sc2cc1SC,24,x,x,16,52*,5.2*,60*,67*,
CCOc1cc(/C=C2/C(=O)N(c3ccccc3)N=C2C)ccc1OC(=O)c1ccco1,x,-3,-10,x,7,136*,x,x,GALR2 ag confirm=-1;BLA act counter=-3
Cc1cc(C)cc(NC(=S)NCCc2ccc(S(N)(=O)=O)cc2)c1,x,x,x,x,4,-2,x,x,
Cc1ccc(N=Cc2sc(O)c3ccccc23)cc1,-1,-8,38,-1,28*,-2,32*,32*,
COc1ccc(OCCn2cc(/C=C(\C#N)C(=O)NCc3ccco3)c3ccccc32)cc1,x,x,x,x,1,13*,x,x,GALR2 ag confirm=4;BLA act counter=3
CC(NC(=O)Nc1nnc(C(F)(F)F)s1)(C(F)(F)F)C(F)(F)F,-7,-2,25,99*,38*,-2,22,8,
CC(C)CNC(=O)COC(=O)c1c2c(nc3ccccc13)/C(=C/c1cccs1)CC2,9,x,x,6,31*,3,38*,44*,
Cc1ccc(S(=O)(=O)NCc2ccncc2)cc1,-5,0,37,69*,31*,-1,39*,5,
Cc1ccccc1Oc1cccc(C(=O)/C(C#N)=C/N(C)C)c1,-1,-2,7,-5,-6,-1,x,x,
Cc1ccc2nsnc2c1NC(=O)c1ccc(-c2cc(Cl)ccc2Cl)o1,88,4,28,-30,38*,10,23,21,GALR2 ag confirm=11*;BLA act counter=3
O=C(COC(=O)c1ccccc1C(=O)c1ccc(Cl)c([N+](=O)[O-])c1)NC1CCCCCC1,-2,3,59*,21,31*,-2,64*,52*,
COc1ccccc1-n1c(SCc2cc(=O)oc3cc(O)ccc23)nc2ccccc2c1=O,x,x,x,x,8,1,x,x,
ONC(=Nc1ccc(Cl)cc1)c1ccccc1,2,-7,19,-4,2,-2,x,x,
O=C(CSc1nc2ccccc2o1)Nc1nc(-c2ccccc2)cs1,x,x,x,x,10,-3,x,x,
C=C(C)Cn1c(SCC#N)nc2ccccc2c1=O,0,0,-19,-5,-7,-3,x,x,
